PubChem BioAssay (EPA / NIEHS)
Records with an inconclusive call do not appear. Active and inactive are the calls of the source. Rule for the calls: active = hit-call score of the fitted dose curve at least 0.9, where 1 is the maximum; inconclusive = response in the unintended direction; inactive = score below 0.9.

biological target: Estrogen receptor beta (Homo sapiens) (UniProt Q92731); experiment: OT_ER_ERbERb_0480: Odyssey Thera (OT) 8-hour HEK293T Protein-Complementation Assay for Estrogen Receptor-beta/-beta Homodimer (AID 2283357)
Sequence (Q92731 whole entry, looked up, the tested form may be a part): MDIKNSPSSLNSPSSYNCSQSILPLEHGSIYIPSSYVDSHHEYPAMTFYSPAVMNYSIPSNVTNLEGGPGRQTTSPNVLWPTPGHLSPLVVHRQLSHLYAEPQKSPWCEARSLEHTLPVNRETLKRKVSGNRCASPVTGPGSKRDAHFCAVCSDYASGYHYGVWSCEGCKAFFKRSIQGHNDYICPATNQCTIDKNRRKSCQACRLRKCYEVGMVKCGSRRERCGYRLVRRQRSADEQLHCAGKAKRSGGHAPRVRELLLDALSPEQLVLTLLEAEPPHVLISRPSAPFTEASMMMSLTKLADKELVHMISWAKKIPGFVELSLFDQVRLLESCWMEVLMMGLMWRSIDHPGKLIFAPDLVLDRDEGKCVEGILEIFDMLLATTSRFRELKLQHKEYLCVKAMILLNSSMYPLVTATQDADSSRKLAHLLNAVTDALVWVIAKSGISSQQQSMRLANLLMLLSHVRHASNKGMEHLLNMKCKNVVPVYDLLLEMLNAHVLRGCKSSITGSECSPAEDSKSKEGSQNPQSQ
Experimental: OT_ER_ERbERb_0480 is a cell-based assay that uses HEK293T, a human kidney cell line, with measurements taken at 8 hours after chemical dosing in a 384-well plate.OT_ER_ERbERb_0480 is one of one assay component(s) measured or calculated from the OT_ER_ERbERb_0480 assay. It is designed to make measurements of protein fragment complementation, a form of binding reporter, as detected with fluorescence intensity signals by Protein-fragment Complementation technology.Data from the assay component OT_ER_ERbERb_0480 was analyzed into 1 assay endpoint. This assay endpoint, OT_ER_ERbERb_0480, was analyzed in the positive analysis fitting direction relative to DMSO as the negative control and baseline of activity. Using a type of binding reporter, measures of receptor for gain-of-signal activity can be used to understand the binding at the pathway-level as they relate to the gene ESR2. Furthermore, this assay endpoint can be referred to as a primary readout, because the performed assay has only produced 1 assay endpoint. To generalize the intended target to other relatable targets, this assay endpoint is annotated to the nuclear receptor intended target family, where the subfamily is steroidal.
Protein-fragment complementation assay, or PCA, is a method for the identification and quantification of protein-protein interactions. In the PCA, the proteins of interest ("bait" and "prey") are each covalently linked to fragments of a third protein (e.g. DHFR, which acts as a "reporter"). Interaction between the bait and the prey proteins brings the fragments of the reporter protein in close proximity to allow them to form a functional reporter protein whose activity can be measured. The OT ER beta / ER beta assay is a homodimer PCA of the ligand binding domain (LBD; amino acids 310-547) of human ER beta stably expressed in HEK293T cells. […] Cells are fixed in 4 percent formaldehyde and stained with Draq5 (BioStatus) to identify cells prior to signal detection. Fluorescent signal in the basal state of the assay is very low and is primarily punctuate and cytoplasmic. Modulation of this assay is quantified as an increase in mean fluorescence intensity in the nucleus (for agonists) or in the nucleus and cytoplasm (antagonists) relative to vehicle controls, and can be quantified on a high content imaging device or a laser scanning cytometer. The latter instrument is favored for this assay because of the rapid mode of data acquisition, the ability to acquire data from the entire cell population in a well (as opposed to a fraction of the well on the high content devices) and the larger dynamic range typically achieved with this instrument. To assess sensitivity of the ER beta/ER beta LBD assay to ligand, cells were treated with the ER agonist 17- beta-estradiol (E2) in 10-point concentration- response format for 8 hours and monitored response on a laser scanning plate cytometer (Acumen eX3; TTP Lab Tech).

Row | Structure (SMILES) | outcome | AC50
1 | BrC1CCC(Br)C(Br)CCC(Br)C(Br)CCC1Br (stereo not given) | inactive | –
2 | CC(C)(C#N)c1cc(Cn2cncn2)cc(C(C)(C)C#N)c1 | inactive | –
3 | CCC/C=C/C=O | inactive | –
4 | CCCCCCCCCCCCCOS(=O)(=O)O | inactive | –
5 | Cc1ccc(S)cc1 | inactive | –
6 | CC(C)=CCCC(C)=CCCC(C)=CCO | inactive | –
7 | c1ccc2[nH]ccc2c1 | inactive | –
8 | C=CC[N+](C)(C)CC=C | inactive | –
9 | NC(=O)Nc1ccc(Cl)cc1 | inactive | –
10 | OCCN1CCNCC1 | inactive | –
11 | O=C(O)CCCCCCCC(=O)O | inactive | –
12 | O=C(Oc1ccccc1)c1ccc(O)cc1 | – | 2.42 µM (active)
13 | CC(C)=CCC[C@](C)(O)[C@@H]1CC=C(C)CC1 | inactive | –
14 | C=O | inactive | –
15 | NCCCN1CCOCC1 | inactive | –
16 | CCCCc1ccc(N)cc1 | inactive | –
17 | CCCCC[Si](OCC)(OCC)OCC | inactive | –
18 | CCCCC(CC)COC(=O)/C=C\C(=O)OCC(CC)CCCC (stereo not given) | inactive | –
19 | C=CC(C)(O)CCC=C(C)CCC=C(C)C (stereo not given) | inactive | –
20 | CCCCOCCOCCOCCOCCO | inactive | –

Row | Structure (SMILES) | outcome | AC50
21 | CCCCCCCCCCCCCCCC(=O)O | inactive | –
22 | COc1ccc(O)cc1 | inactive | –
23 | O=c1cc(-c2ccccc2)oc2cc(O)cc(O)c12 | – | 7.09 µM (active)
24 | CCN(CC)c1ccc2c(-c3ccccc3C(=O)O)c3ccc(=[N+](CC)CC)cc-3oc2c1 | – | 12.2 µM (active)
25 | C[Si](O[Si](C)(C)C)O[Si](C)(C)C | inactive | –
26 | CCC(=O)/C=C/C1C(C)=CCCC1(C)C (stereo not given) | inactive | –
27 | O=C(O)c1ccc([N+](=O)[O-])cc1 | inactive | –
28 | OCCOCCOCCOCCO | inactive | –
29 | CC(C)CCCCCCCOC(=O)c1ccc(C(=O)OCCCCCCCC(C)C)c(C(=O)OCCCCCCCC(C)C)c1 | inactive | –
30 | CCCCCCCCCCN | inactive | –
31 | CCCCCCCCCCCCCCCCCC(=O)OCC(CC)CCCC (stereo not given) | inactive | –
32 | CC1(C)C(=O)N(Br)C(=O)N1Cl | inactive | –
33 | CC(C)(N)CO | inactive | –
34 | CCCCCCCCCCCCCC(=O)O | inactive | –
35 | O=C(Cl)c1cccc(C(=O)Cl)c1 | inactive | –
36 | CCCCCOC(=O)CCC | inactive | –
37 | CCCCCCCCC=O | inactive | –
38 | Cc1ccc(C(C)C)cc1O | – | 63.6 µM (active)
39 | CC(C)c1cccc(O)c1 | – | 52 µM (active)
40 | CCCCCCCCC | inactive | –
